93 compounds from PubChem BioAssay AID488862 (Broad Institute, 2010) can be followed below.

In all, about 340,000 compounds went through this assay and about 1,200 (0.35%) were called active. Rule as the data show it: active = inhibition above about 52%; inactive = the rest. Many of the other results were omitted from the sample, so actives are more common in it than they were.

The inhibition is the drop in the measured response relative to a control, in per cent.

This test can be described thus: suppresses PrP 5' UTR mRNA reporter expression (AID 488862). Also: 0 = median of the neutral control wells. Particulars: cell-based PrP 5' UTR mRNA reporter, plate reader; stronger effect = higher value; concentration not given here.
Take `C/C(=N\Nc1nncc2ccccc12)c1ccc(Cl)c([N+](=O)[O-])c1`: the inhibition was -45.7% (inactive).
As for `COc1ccc(Nc2ncnc3ccc(Br)cc23)c(OC)c1`, the inhibition is 72.3% (active).
Take `NC(=O)c1ccc(NC(=O)COC(=O)c2ccc([N+](=O)[O-])cc2)cc1`: the inhibition is 61.8% (active).
With `CC1CCCN(C(=O)CN2C(=O)c3ccccc3S2(=O)=O)C1` (stereo not drawn) the figure was -26.3% (inactive); with `Cn1c(Cc2cccs2)nnc1SCC(=O)Nc1ccccc1`, -26.4% (inactive).
In the case of `COc1ccc(Cl)cc1NC(=O)[C@@H]1CCCN1C(=O)c1cccs1` it was -9.55% (inactive); in that of `CCn1c(=O)c(=O)[nH]c2c(=O)oc3ccc(S(=O)(=O)Nc4ccc(OC)cc4)cc3c21`, 69% (active).
With `Cc1ccc(/C=C2/SC(=S)N(CCC(=O)NCCCN3CCOCC3)C2=O)cc1` the figure was -12.2% (inactive).
On to `O=C(COC(=O)c1ncc(Cl)c(Cl)c1Cl)NCc1cccs1`, for which the inhibition was -15.5% (inactive).
Consider `O=C(C1=C[C@H](c2ccc(C(F)(F)F)cc2)C[C@H](OCc2ccc(CO)cc2)O1)N1CCN(Cc2ccccc2)CC1`, for which the inhibition is -14.3% (inactive).
For `COc1ccccc1N1CCN(C(=O)c2ccc(Cl)c(S(=O)(=O)N3CCCC3)c2)CC1`, the inhibition is -12.2% (inactive).
As to `COc1cccc2c1OCC1COc3c(c(=O)n(C)c(=O)n3C)C21` (stereo not drawn), the inhibition is -23.4% (inactive).
Consider `COc1cc(OC)cc(C(=O)N[C@H](C(=O)Nc2nc3ccccc3[nH]2)C(C)C)c1`, for which the inhibition was 67.8% (active).
In the case of `COc1ccccc1CNC(=O)CSc1nc(=O)n(Cc2ccncc2)c2c1CCC2` it was 10.7% (inactive).
As for `COC(=O)c1ccccc1NC(=O)CN(Cc1ccccc1)S(C)(=O)=O`, the inhibition was -21.1% (inactive).
In the case of `COc1cccc2c1OCC(C(=O)NCc1ccc(Cl)cc1Cl)=C2`, the inhibition is -13% (inactive).
With `CC(=O)OC1C2(CC3N4C(=O)C5(CO)SSC4(CC31O)C(=O)N5C)OC(C)C(C)(C)C2=O` (stereo not drawn) the figure was 96.4% (active).
Consider `O=C(Nc1ccc2c(c1)OCCO2)C1CCCC1`, for which the inhibition was 56.5% (active).
Take `CCOC(=O)c1ccc(NC(=O)C2CC(=O)Nc3nc4ccccc4n32)cc1` (stereo not drawn): the inhibition is -13.3% (inactive).
With `CC(C)CC(CC(C)C)=NNC(=O)c1ccc(CSc2nncn2C)cc1` the figure was -20.2% (inactive).
Regarding `Cn1c(-c2ccccc2)c[n+]2c1CCCCC2`, the inhibition is -9.16% (inactive).
In the case of `CCOc1ccc(NC(=O)CCCCCN2C(=O)[C@@H]3Cc4ccccc4CN3C2=O)cc1` it was -14.6% (inactive); in that of `Cc1nc(C(=O)NCc2ccccc2)sc1C1(C)CC(c2cccnc2)=NO1` (stereo not drawn), -16.5% (inactive); in that of `Cc1ccc(S(=O)(=O)Nc2nc3ccccc3s2)cc1[N+](=O)[O-]`, 57.4% (active).
For the compound `O=C(COc1cc(Cl)c(Cl)cc1Cl)NCCc1ccccn1`, the inhibition is -11.6% (inactive).
On to `COc1ccc(/C=C/c2noc(-c3ccccc3OC(C)=O)n2)cc1`, for which the inhibition was -28.8% (inactive).
With `CCCC(=O)n1nc(NCc2ccc(OC)cc2)nc1NCc1ccc(OC)cc1`, the inhibition is -14.7% (inactive).
`O=[N+]([O-])c1ccc(C=NN=Cc2ccc([N+](=O)[O-])cc2)cc1`: the inhibition was -32.5% (inactive).
With `CCCS(=O)(=O)N1CCN(C(=O)c2cccs2)CC1`, the inhibition was -11% (inactive).
On to `COc1ccc(S(=O)(=O)Nc2ccc3oc(C)c(C(C)=O)c3c2)cc1`, for which the inhibition was -20.1% (inactive).
Take `O=C(CSC1c2ccccc2-c2ccccc21)N/N=C/c1ccccc1`: the inhibition was 9.76% (inactive).
In the case of `CCOc1ccc(C(=O)CCC(=O)NC2=NCCS2)cc1` it was -27.4% (inactive); in that of `Cc1ccc(OCCOCCOc2ccc(Br)cc2/C=N\NC(=O)c2ccncc2)cc1`, -18.1% (inactive); in that of `O=C(c1cc2sccc2n1Cc1ccc(F)cc1)N1CCc2ccccc21`, -33% (inactive).
Regarding `O=C(NCCCN1CCOCC1)c1ccccc1NS(=O)(=O)c1ccc(Br)cc1`, the inhibition was -22.1% (inactive).
With `CC(C)(C)C1CCC(C(=O)Nc2cccnc2)CC1` (stereo not drawn), the inhibition was -7.89% (inactive).
Turning to `Cc1ccc(-c2cc(C(=O)NCc3cn(C)nc3C)c3cc(Br)ccc3n2)cc1`, the inhibition was -28.8% (inactive).
Take `NS(=O)(=O)c1ccc(CNC(=O)c2ccc(Cl)cc2[N+](=O)[O-])cc1`: the inhibition was -4.62% (inactive).
With `COc1cccc(CN(C)C(=O)CC23CC4CC(CC(C4)C2)C3)c1OC` the figure was -23.4% (inactive); with `COC(=O)C(C)Sc1ccc2nnc(-c3cccc(F)c3)n2n1` (stereo not drawn), -8.06% (inactive).
In the case of `Cc1ccc(C(=O)Nc2nc3ccc(Cl)cc3s2)o1` it was -73.3% (inactive); in that of `COc1ccc(C(=O)/C=C/Nc2ccccn2)cc1`, 66% (active); in that of `Cc1nn2cc(-c3ccc(Cl)cc3)cnc2c1Br`, -42% (inactive).
In the case of `CC(C)c1csc(CN2CCC(CO)(Cc3ccccc3)CC2)n1` it was -13.8% (inactive); in that of `CC(NC(=O)c1cccc2ccccc12)c1ccc2c(c1)CCCC2` (stereo not drawn), -15.9% (inactive).
Consider `CN(C)C(=S)N=c1ssc(=S)n1Cc1ccco1`, for which the inhibition is 13.6% (inactive).
As to `COc1ccc(S(=O)(=O)Nc2cc(C)on2)cc1NC(C)=O`, the inhibition was -6.37% (inactive).
Turning to `O=C1C(=O)N(c2ccccc2)C(c2ccccc2)C1c1ccccc1` (stereo not drawn), the inhibition is -4.98% (inactive).
With `Cc1nonc1C(=O)N/N=C/c1ccc(O)cc1`, the inhibition is -28.8% (inactive).
Turning to `CC1O[C@@H](OC2C(O)C(C)O[C@H](OC(=O)[C@]34CCC(C)(C)C[C@H]3C3=CCC5[C@@]6(C)CC(O)C(O[C@@H]7OC(CO)C(O)[C@@H](O)[C@@H]7O)[C@@](C)(C(=O)O)C6CC[C@@]5(C)[C@]3(CO)CC4)C2O[C@H]2OC(C)[C@@H](O[C@@H]3OCC(O[C@@H]4OC(CO)C(O)[C@H](O)C4O)[C@@H](O)[C@@H]3O)[C@H](O)C2O)C(O)C(O)C1O` (stereo partly drawn), the inhibition was -19.6% (inactive).
For `CCOC(=O)c1cc2sccc2n1Cc1ccc(C#N)cc1`, the inhibition was -13.3% (inactive).
On to `Cc1cc(C(=O)CCC(=O)NNC(=O)c2ccccc2O)c(C)s1`, for which the inhibition is 4.28% (inactive).
With `NC(=O)CC(NC(=O)Cc1ccc(Br)cc1)c1ccc(NC2CC3CCC2C3)c([N+](=O)[O-])c1` (stereo not drawn) the figure was -22.9% (inactive); with `COc1ccc(NC(=O)c2cc3nc(-c4ccccc4)cc(C)n3n2)cc1OC`, -26.9% (inactive).
Regarding `CCCCN(C(=O)CCNC(=O)NC12CC3CC(CC(C3)C1)C2)c1c(N)n(CCCC)c(=O)[nH]c1=O`, the inhibition is 9.19% (inactive).
`COc1ccc(CCC(=O)Nc2ccc(Cl)c(S(=O)(=O)N3CCOCC3)c2)cc1OC`: the inhibition was -6.15% (inactive).
In the case of `CCOc1ccc(NC(=O)CCS(=O)(=O)c2cccc3nsnc23)cc1` it was -15.9% (inactive); in that of `COc1ccccc1N1CCN(C(=O)c2cc(=O)c3cc(C)cc(C)c3o2)CC1`, 72.6% (active); in that of `CC(C)CC[n+]1ccn(C2=C([O-])c3ccccc3C(=O)/C2=N\S(=O)(=O)c2ccccc2)c1`, -17.3% (inactive).
With `Cc1ccc2nc(-c3ccc(Br)cc3)cn2c1`, the inhibition was 71% (active).
`CCC(C)(O)C(=O)OC1C(=O)OC2CC3C(C)=CC(=O)C(O)C3(C)C3C4(O)OCC23C1C(C)C4O` (stereo not drawn): the inhibition was 78.9% (active).
As to `CCOc1ccc(N/C=C/C(=O)c2ccccc2)cc1`, the inhibition was -1.68% (inactive).
`CCCc1ccc(OCC(O)CN2CCN(C(=O)OCC)CC2)cc1` (stereo not drawn): the inhibition is -12.3% (inactive).
`Cc1nc2c(-c3ccc(F)cc3)c(C)nn2c(C)c1CCC(=O)N1CCN(c2ccccn2)CC1`: the inhibition was 4.39% (inactive).
Consider `COc1ccc(OCC(=O)N2CCN(C(=O)c3cccs3)CC2)cc1`, for which the inhibition was -6.1% (inactive).
In the case of `Cn1c(CC(=O)NNC(=O)c2ccccc2F)nc2ccccc21` it was -14.3% (inactive); in that of `O=C(CSCc1ccccc1)N1CCc2ccccc21`, -80.4% (inactive); in that of `COC(=O)c1cc(S(=O)(=O)NC2CCN(Cc3ccccc3)CC2)cn1C`, -8.61% (inactive).
Take `Cn1c(Nc2ccccc2)cc(=O)n(C)c1=O`: the inhibition was -38.1% (inactive).
Regarding `CC(=O)c1ccc(Oc2cc(C)nc(-n3nc(C)cc3C)n2)cc1`, the inhibition was 63.6% (active).
For `Cc1ccc(-c2cc(N)on2)cc1`, the inhibition is -33% (inactive).
On to `Cc1ccc(CCC(=O)Nc2ncc(Cc3cc(Cl)ccc3Cl)s2)o1`, for which the inhibition was 78% (active).
`CCCCNCCS(=O)(=O)NCc1ccccc1`: the inhibition was -9.61% (inactive).
As for `CC1=NCCN1S(=O)(=O)c1cccc([N+](=O)[O-])c1`, the inhibition was -44.4% (inactive).
On to `C=CCn1c(C)cc(C2=NNC(=NCC)SC2)c1C`, for which the inhibition is 93.9% (active).
With `COc1ccc(C(=O)Nc2cccc(/C=C(/CCC(=O)O)c3nc4ccccc4s3)c2)cc1` the figure was -8.9% (inactive); with `CCN1CCN(c2nc(Nc3cc(OC)ccc3OC)nc(Nc3cc(OC)ccc3OC)n2)CC1`, -23.7% (inactive).
As to `O=C(NCc1ccco1)c1ccc([N+](=O)[O-])cc1Cl`, the inhibition is -16.6% (inactive).
In the case of `CCC(=O)c1cn(CCOc2ccccc2OC)c2ccccc12` it was -20.1% (inactive).
As to `Cc1ccc(/C=N/NC(=O)COc2ccccc2-c2ccccc2)cc1`, the inhibition is 70% (active).
With `COc1ccc(CCNC(=O)C2CCCN2C(=O)Nc2ccccc2)cc1OC` (stereo not drawn) the figure was -48% (inactive); with `O=C(c1cc2ccccc2o1)N1CCN(Cc2ccccc2)CC1`, -15% (inactive).
As to `COc1cc([N+](=O)[O-])ccc1NC(=S)N1CCN(c2ccccn2)CC1`, the inhibition was 60.8% (active).
Regarding `COC(=O)Cc1[nH]n(-c2nc3ccccc3s2)c(=O)c1C(C)=Nc1ccc(OC)cc1`, the inhibition was 80.1% (active).
In the case of `Nc1ccc([N+](=O)[O-])cc1` it was 3.7% (inactive).
`CCCNC(=O)C1CC(=O)N(c2ccc(OCC(=O)Nc3cccc(C)c3C)cc2)C1` (stereo not drawn): the inhibition is -2.71% (inactive).
With `CC(C)(C)c1nc2ccccc2c(=O)n1N1C(=O)c2ccccc2C1=O`, the inhibition was -7.16% (inactive).
In the case of `CCOC(=O)c1c(C)n(C)c2ccc(OC)c(NC(=O)CN3CCC4(CC3)OCCO4)c12` it was -19% (inactive); in that of `COc1cccc(/C=N\Nc2nncc(-c3ccccc3)n2)c1`, -63.5% (inactive).
As to `Clc1ccc2nc(-c3ccccc3)nc(C(Cl)Cl)c2c1`, the inhibition was 92.7% (active).
With `C/C(CC(=O)Nc1ccc(C)cc1C)=N\NC(=O)C(C)C` the figure was -21% (inactive); with `O=C(COC(=O)c1ccccc1C(=O)N1CCN(c2ccccc2)CC1)NCc1ccccc1`, -7.33% (inactive); with `COc1ccccc1-c1nnc2n1N=C(c1ccc(OC(F)F)c(OCC3CC3)c1)CS2`, -3.8% (inactive).
